Results filed as inconclusive are left out. Active and inactive are the calls of the source. Unless noted, calls come from the whole dose curve.
Assays:
[1] = qHTS assay to identify small molecule agonists of the vitamin D receptor (VDR) signaling pathway - cell viability counter screen (AID 743224; active = well fitted curve in the direction sought with a large enough effect in the repeat runs; an effect the other way counts as inactive or inconclusive; note: series mostly up to about 63 µM; % is set by controls: 0 for no effect and ±100 for the full control effect; nearly all actives have a fitted effect of over 50% in size)
Method in brief: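 Viability is measured in the same wells as the VDR-bla reporter assay: after 16 h compound treatment and 2 h substrate loading, CellTiter-Glo is added and luminescence read 30 min later.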

[2] = qHTS assay to identify small molecule antagonists of the vitamin D receptor (VDR) signaling pathway - cell viability counter screen (AID 743225; active = well fitted curve in the direction sought with a large enough effect in the repeat runs; an effect the other way counts as inactive or inconclusive; note: % is set by controls: 0 for no effect and ±100 for the full control effect; nearly all actives have a fitted effect of over 50% in size)
Method in brief: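 VDR-bla HEK 293T cells, 4 h pre-incubation at 37C, then compound plus 1-alpha,25-dihydroxyvitamin D3 (3 nM final) for 16 h. After the beta-lactamase FRET read, CellTiter-Glo was added to the same wells; luminescence after 30 min at room temperature.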

[3] = qHTS assay to identify small molecule agonists of the endoplasmic reticulum stress response signaling pathway (AID 1159516; active = well fitted activation curve with a large enough effect in the signal ratio in the repeat runs, not every such curve was filed as active; the % refers to the signal ratio; note: % is set by controls: 0 for no effect and ±100 for the full control effect)
Method in brief: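 Tox21 10K library screened in quantitative HTS format on ESRE-bla HeLa cells, a beta-lactamase reporter under ER stress response element control; 5 hr treatment, FRET read.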

[4] = qHTS assay to identify small molecule agonists of the endoplasmic reticulum stress response signaling pathway - cell viability counter screen (AID 1159517); note: series mostly up to about 61 µM; % is set by controls: 0 for no effect and ±100 for the full control effect; nearly all actives have a fitted effect of over 50% in size
Method in brief: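 Counter-screen wells were identical to the reporter wells. Cells were plated at 1,500 per well and dosed for 5 hr, then read for luminescence 30 min after CellTiter-Glo addition.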

[5] = qHTS assay to identify small molecule antagonists of the retinoid-related orphan receptor gamma (ROR-gamma) signaling pathway - cell viability counter screen (AID 1159520; active = well fitted curve in the direction sought with a large enough effect in the repeat runs; an effect the other way counts as inactive or inconclusive; note: % is set by controls: 0 for no effect and ±100 for the full control effect; nearly all actives have a fitted effect of over 50% in size)
Method in brief: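 Tet-on ROR gamma CHO cells were given compounds for 2 hr, then doxycycline hyclate at 1 uM final, and incubated 16 hr at 37 C. Viability was measured as ATP content by CellTiter-Glo luminescence.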

[6] = molecular target: Nuclear receptor ROR-gamma (Homo sapiens) (UniProt P51449); test: qHTS assay to identify small molecule antagonists of the retinoid-related orphan receptor gamma (ROR-gamma) signaling pathway (AID 1159521; active = well fitted curve in the direction sought with a large enough effect in the repeat runs; an effect the other way counts as inactive or inconclusive)
Method in brief: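 Tet-on RORγ CHO cells carrying a ROR response element–luciferase reporter were pretreated with compounds for 2 h, then induced with 1 uM (final) doxycycline hyclate for 16 h at 37 C. Antagonism was read as decreased ONE-Glo luminescence.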

[7] = qHTS assay to identify small molecule agonists of the AP-1 signaling pathway - cell viability counter screen (AID 1159525); note: nearly all actives have a fitted effect of over 55% in size
Method in brief: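 AP-1-bla ME-180 cells in Opti-MEM with 0.5% dialyzed FBS, compound exposure 5 h at 37 C in 15-point titration. Viability read in the same wells as ATP content by CellTiter-Glo luminescence, normalised to tetra-n-octylammonium bromide and DMSO controls.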

[8] = qHTS assay to identify small molecule agonists of the AP-1 signaling pathway (AID 1159526); note: % is set by controls: 0 for no effect and ±100 for the full control effect
[9] = qHTS assay to identify small molecule agonists of the NFkB signaling pathway - cell viability counter screen (AID 1159515); note: series mostly up to about 61 µM; % is set by controls: 0 for no effect and ±100 for the full control effect; nearly all actives have a fitted effect of over 55% in size
Method in brief: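 Multiplexed viability readout: after the 5 hr compound exposure and 1.5 hr FRET substrate step, CellTiter-Glo reagent went into the same NFkB-bla ME-180 wells; ATP luminescence was measured after 30 min at room temperature.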

C[C@@H]1C[C@H]2[C@@H]3C[C@H](F)C4=CC(=O)C=C[C@]4(C)[C@@]3(F)[C@@H](O)C[C@]2(C)[C@@]1(O)C(=O)CO
inactive: outcome [1] | outcome [2] | outcome [3] | outcome [4] | outcome [5] | outcome [6] | outcome [7] | outcome [8]

CCOC(=O)CC(CC(=O)OCC)(OC(C)=O)C(=O)OCC
inactive: outcome [2] | outcome [9] | outcome [3] | outcome [4] | outcome [5] | outcome [6] | outcome [7] | outcome [8]

CN(C1CCCCC1)S(=O)(=O)c1ccccc1N
inactive: outcome [1] | outcome [2] | outcome [9] | outcome [3] | outcome [4] | outcome [5] | outcome [6] | outcome [7] | outcome [8]

CN=C(NC#N)NCCSCc1csc(N=C(N)N)n1
inactive: outcome [1] | outcome [2] | outcome [9] | outcome [3] | outcome [4] | outcome [5] | outcome [6] | outcome [7] | outcome [8]

C=C(C)[C@@H]1CC[C@@H](C)C[C@@H]1O
inactive: outcome [1] | outcome [2] | outcome [9] | outcome [3] | outcome [4] | outcome [5] | outcome [7] | outcome [8]

C1=C\CC/C=C\CC/1
inactive: outcome [1] | outcome [2] | outcome [9] | outcome [3] | outcome [4] | outcome [5] | outcome [6] | outcome [7] | outcome [8]

Cc1ccc(S(=O)(=O)NC(=O)NC2CCCCCCC2)cc1
inactive: outcome [2] | outcome [3] | outcome [4] | outcome [7] | outcome [8]

CO[Si](CCCCl)(OC)OC
inactive: outcome [1] | outcome [2] | outcome [3] | outcome [4] | outcome [5] | outcome [6] | outcome [7] | outcome [8]

CC(C)CCCCCCOC(=O)C1CCCCC1C(=O)OCCCCCCC(C)C (stereo not given)
inactive: outcome [1] | outcome [2] | outcome [9] | outcome [3] | outcome [4] | outcome [6] | outcome [7] | outcome [8]

Cc1cc(O)c2c(c1)C(=O)c1cccc(O)c1C2=O
inactive: outcome [1] | outcome [2] | outcome [9] | outcome [3] | outcome [4] | outcome [5] | outcome [6] | outcome [7] | outcome [8]

NS(=O)(=O)c1ccc(Cl)c(S(N)(=O)=O)c1
inactive: outcome [1] | outcome [2] | outcome [9] | outcome [3] | outcome [4] | outcome [5] | outcome [6] | outcome [7] | outcome [8]

CN(C)CCOCCN(C)CCO
inactive: outcome [1] | outcome [2] | outcome [9] | outcome [3] | outcome [4] | outcome [5] | outcome [7] | outcome [8]

O=C(O)c1ccccc1C(=O)OCc1ccccc1
inactive: outcome [1] | outcome [2] | outcome [9] | outcome [3] | outcome [4] | outcome [5] | outcome [6] | outcome [7] | outcome [8]

CN[C@@H]1[C@H](O)[C@H](NC)[C@H]2O[C@@]3(O)C(=O)C[C@@H](C)O[C@H]3O[C@@H]2[C@H]1O
inactive: outcome [1] | outcome [2] | outcome [9] | outcome [3] | outcome [4] | outcome [5] | outcome [6] | outcome [7] | outcome [8]

CCCCC(CC)COC(=O)c1ccccc1 (stereo not given)
inactive: outcome [1] | outcome [2] | outcome [9] | outcome [3] | outcome [4] | outcome [5] | outcome [7] | outcome [8]

O=C(CN1CCN(Cc2ccc3c(c2)OCO3)CC1)N1c2ccccc2Sc2ccccc21
inactive: outcome [1] | outcome [2] | outcome [9] | outcome [3] | outcome [4] | outcome [5] | outcome [6] | outcome [7] | outcome [8]

CC(=O)OC(C)c1ccccc1 (stereo not given)
inactive: outcome [1] | outcome [2] | outcome [9] | outcome [3] | outcome [4] | outcome [5] | outcome [6] | outcome [7] | outcome [8]

CC(C)(CO)[C@@H](O)C(=O)NCCCO
inactive: outcome [1] | outcome [2] | outcome [9] | outcome [3] | outcome [4] | outcome [5] | outcome [6] | outcome [7] | outcome [8]

O=[Si]=O
inactive: outcome [1] | outcome [2] | outcome [9] | outcome [3] | outcome [4] | outcome [5] | outcome [6] | outcome [7] | outcome [8]

C=C(C)C(=O)OC1CC(C)CC(C)(C)C1 (stereo not given)
inactive: outcome [2] | outcome [9] | outcome [3] | outcome [4] | outcome [5] | outcome [6] | outcome [7] | outcome [8]

C[Si]1(C)N[Si](C)(C)N[Si](C)(C)N1
inactive: outcome [1] | outcome [2] | outcome [9] | outcome [3] | outcome [4] | outcome [6] | outcome [7] | outcome [8]

NS(=O)(=O)c1cc2c(cc1Cl)NC(CC1CCCC1)NS2(=O)=O (stereo not given)
inactive: outcome [2] | outcome [9] | outcome [3] | outcome [4] | outcome [5] | outcome [6] | outcome [7] | outcome [8]

CC(=O)N(CC(O)CO)c1c(I)c(C(=O)NCC(O)CO)c(I)c(C(=O)NCC(O)CO)c1I (stereo not given)
inactive: outcome [1] | outcome [2] | outcome [9] | outcome [3] | outcome [4] | outcome [6] | outcome [7] | outcome [8]

O=C1CC[C@H](C(=O)N2CCCCC2)N1
inactive: outcome [1] | outcome [2] | outcome [9] | outcome [3] | outcome [4] | outcome [5] | outcome [7] | outcome [8]

F[Si-2](F)(F)(F)(F)F
inactive: outcome [1] | outcome [2] | outcome [3] | outcome [4] | outcome [5] | outcome [6] | outcome [7] | outcome [8]

CC(C)=CC(C)(C)C
inactive: outcome [1] | outcome [9] | outcome [3] | outcome [4] | outcome [5] | outcome [7] | outcome [8]

CO[Si](CCCS)(OC)OC
inactive: outcome [2] | outcome [9] | outcome [3] | outcome [4] | outcome [5] | outcome [6] | outcome [7] | outcome [8]

CC(=O)/C=C/c1ccco1
inactive: outcome [1] | outcome [2] | outcome [9] | outcome [3] | outcome [4] | outcome [5] | outcome [6] | outcome [7] | outcome [8]

C=C[Si](C)(C)O[Si](C)(C)C=C
inactive: outcome [1] | outcome [2] | outcome [9] | outcome [3] | outcome [4] | outcome [5] | outcome [6] | outcome [7] | outcome [8]

Nc1c(NC/C=C\COc2cc(CN3CCCCC3)ccn2)c(=O)c1=O
inactive: outcome [1] | outcome [2] | outcome [9] | outcome [3] | outcome [4] | activity, negative = cytotoxicity [5] 0% [at 19 µM] | activity change, negative = inhibition [6] -0.0898% [at 19 µM] | viability change, negative = cytotoxic [7] -1.48% [at 15.8 µM] | activation [8] -3.62% [at 15.8 µM]

Nc1ccc(/C=C/c2ccc(N)cc2S(=O)(=O)O)c(S(=O)(=O)O)c1
inactive: activity change, negative = cytotoxicity [1] 8.54% [at 0.55 µM] | viability change, negative = cytotoxic [2] 9.91% [at 0.628 µM] | activity, negative = cytotoxic [9] 1.66% [at 0.628 µM] | activation [3] 0% [at 0.628 µM] | activity change, negative = cytotoxicity [4] 9.94% [at 0.628 µM] | activity, negative = cytotoxicity [5] -1.32% [at 0.349 µM] | viability change, negative = cytotoxic [7] 6.31% [at 0.29 µM] | activation [8] -7.74% [at 0.29 µM]

SCCSCCS
inactive: outcome [1] | outcome [2] | outcome [9] | outcome [3] | outcome [4] | outcome [6] | outcome [7] | outcome [8]

Nc1ccc(S(=O)(=O)NC(=O)c2ccccc2)cc1
inactive: outcome [2] | outcome [9] | outcome [3] | outcome [4] | outcome [5] | outcome [6] | outcome [7] | outcome [8]

Cc1ccccc1C
inactive: outcome [1] | outcome [2] | outcome [9] | outcome [3] | outcome [4] | outcome [5] | outcome [7] | outcome [8]

C=CC(C)(O)CC/C=C(\C)CC (stereo not given)
inactive: outcome [2] | outcome [9] | outcome [3] | outcome [4] | outcome [5] | outcome [6] | outcome [7] | outcome [8]

From PubChem BioAssay (Tox21)
